Data: PubChem BioAssay AID720650 (Broad Institute, 2013)
A number with no mark means an inactive call. Active and inactive are the calls of the source. The rule behind the calls is not given here.

Test: Biochemical counterscreen for C difficile toxins, absence of UDPG, inhibitor dose response (AID 720650)
Settings: series mostly up to 19.5 µM; activity change, negative = inhibition: at the top concentration

Structure (SMILES)	activity change, negative = inhibition	AC50
Cc1cccc(CN2CCN(c3ncccn3)CC2)c1	4.85%	
COc1cc(/C=N/NC(=O)c2cccc([N+](=O)[O-])c2)ccc1O	-3.22%	
COCCn1c(NC(=S)NC(=O)C2CC2)cc(=O)[nH]c1=O	-10.3%	
Nc1ccccc1-c1nc2ccncc2[nH]1	8.76%	
CC1(C)CC(=O)C(C=Nc2ccc(O)cc2)=C(O)C1		5.68 µM (active)
Nc1ccc(Sc2ccc(N)cc2)cc1		3.22 µM (active)
COc1ccc(/C=N/N=C2/NC(=O)C(CC(=O)NC(N)=O)S2)cc1 (centres undefined)	-11.2%	
CC(=O)N(C)C[C@@H]1Oc2cc(/C=C/c3ccccc3)ccc2S(=O)(=O)N([C@H](C)CO)C[C@@H]1C		> 39 µM
CC(C)(Oc1ccc(Cl)cc1)C(=O)NC1CC1	0.308%	
Cc1ccc(S(=O)(=O)N2CCCC2C(=O)Nc2ccc(O)cc2)cc1 (centres undefined)		16.6 µM (active)
CN1C(=O)c2cc(NC(=O)c3cccc(F)c3)ccc2OC[C@@H]2O[C@@H](CC(=O)NCC3CCCCC3)CC[C@@H]21	-1.51%	
O=C(NCc1nnc2c(C(F)(F)F)cc(Cl)cn12)c1cccnc1	-5.93%	
O=C1c2c(O)ccc(O)c2C(=O)c2c(NCCNCCO)ccc(NCCNCCO)c21		17.5 µM (active)
NC(=O)C1(Nc2ccc(-c3ccc(Br)cc3)cc2)CCCC1	-11.7%	
COc1ccc(Cl)cc1NC(=O)CSc1nnc(-c2ccco2)o1		> 39 µM
Cc1ccc(NNC(=O)C2CCC2)cc1C		0.386 µM (active)
Cc1ccc2c(C)c3ccc4ccccc4c3c[n+]2c1	10.6%	
COC(=O)C1=C(c2ccc(F)cc2OCc2ccccc2)C[C@@H]2CC[C@H]1N2C(=O)NCCOc1ccccc1	6.43%	
COc1ccc(-c2cn3cc(C)ccc3n2)cc1F		> 39 µM
O=C(Nc1ccc(O)cc1)/C(=C\c1ccncc1)NC(=O)c1ccccc1		11.8 µM (active)

Structure (SMILES)	activity change, negative = inhibition	AC50
CC1(C)OC2C(O1)[C@@H](CO)O[C@H]2n1cnc2c(N)ncnc21 (some centres undefined)	0.905%	
COc1ccc(N2CCN(CCNC(=O)Nc3cc(Cl)ccc3OC)CC2)cc1	-14.5%	
CC(C)NC(=O)N1CC[C@@H]2[C@H]1c1cc(-c3ccccc3)ccc1N(C)[C@H]2CO		5.77 µM (active)
COc1ccc(C(O)(C(C)C)C(CN2CCOCC2)c2ccccc2)cc1 (centres undefined)	-13.9%	
COC(=O)[C@H]1C[C@@H]1[C@H](NP(=O)(c1ccccc1)c1ccccc1)c1ccccc1	1.05%	
CCOc1cc(/C=N/n2cnnc2)ccc1O	-19.8%	
COc1cccc(Oc2ccc3nnc(C(F)(F)F)n3n2)c1	-6.85%	
COc1cc(NC(=O)CSc2nc3[nH]ncc3c(=O)n2-c2ccccc2C)cc(OC)c1OC	-9.91%	
O=C(/C=C/c1ccc(O)cc1)c1ccccc1		9.92 µM (active)
COCCCNC(=O)C1CCN(S(=O)(=O)c2c(C)noc2/C=C\c2ccc(OC)cc2)CC1		inactive
Cc1scc(C(=O)N2CCN(c3ccc(Cl)cc3)CC2)c1C	5.76%	
COCC#Cc1ccc2c(c1)O[C@@H](CN(C)C(=O)CC1CC1)[C@H](C)CN([C@@H](C)CO)S2(=O)=O	-7.14%	
O=[N+]([O-])c1ccc(/C=C/c2ccc3ccccc3n2)cc1	-8.36%	
COc1ccc(C2=NS(=O)(=O)N(C)C(C(=O)NC(C)c3ccccc3)=C2)cc1OC (centres undefined)	-14%	
CNC(=O)C[C@H]1CC[C@@H]2[C@H](COc3ccc(NC(=O)Nc4ccc(C)cc4)cc3C(=O)N2C)O1		> 39 µM
O=C(c1cn(-c2ccccc2)nc1-c1ccncc1)n1nnc2ccccc21	-3.97%	
O=C(C[C@H]1C[C@H]2c3cc(NC(=O)c4ccc5c(c4)OCO5)ccc3O[C@H]2[C@@H](CO)O1)NCc1cccc(F)c1	-0.529%	
COc1ccc2[nH]c3c(=O)n(CCCCC(=O)NCCN4CCCC4)c(=S)[nH]c3c2c1		18.5 µM (active)
CCOC(=O)c1sc(=S)[nH]c1C		> 39 µM
